Drawing on PubChem BioAssay AID925 (National Center for Advancing Translational Sciences (NCATS), 2007), this text covers activation for 37 compounds.

Values joined by “and” are separate entries in the source; they are usually repeats but may differ in a detail not shown here. Equal entries are not always repeated. About 40 (0.06%) of roughly 65,000 compounds were called active. Where a call stands in place of a potency, no number is given. This is one part of a sample in which actives are shown more often than they occur. The call rests on the fitted dose curve; in most records, active means well fitted activation curve with a large enough effect; inconclusive means small, poorly fitted or top-dose-only effect; inactive means flat fitted curve, though single readings scatter.

This test is described as follows: qHTS Assay for Modulators of Hemoglobin Beta Chain Splicing. The conditions noted are these: HBB splicing reporter cell assay, EGFP reporter with mutant IVS2-654 intron; Potency: activation; series mostly up to 46.1 µM. A digest of the protocol:
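HeLa cells stably expressing EGFP interrupted by mutant beta-globin intron 2 (IVS2-654), 500/well in 2% FCS. Treated with compound for 2 days at 37C. Splicing correction scored as total well GFP intensity (488 nm excitation, 500-520 nm emission); 500 nM antisense PNA served as control.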
(qHTS replaces the single test concentration by a dilution series.)
With `CN/C(=C\[N+](=O)[O-])NCCSCc1csc(CN(C)C)n1`, the activation entry is “inactive”.
The same measure for `O=C(O)c1ccc(C(=O)O)c2c(C(=O)O)ccc(C(=O)O)c12`: -1.01% [at 9.22 µM, normalised to 500 nM splice-correcting PNA] (inactive).
The same measure for `O=C(c1cnccn1)N1CCC[C@@]2(CCN(Cc3ccncc3)C2)C1`: “inactive”; for `CCCn1c(-c2ccc(F)cc2)nc2c(NCC3CCCN3CC)nc(C)nc21` (configuration not stated): “inactive”.
As for `Cc1c(NC(=O)c2cccnc2)c(=O)n(-c2ccccc2)n1C`, the activation result was “inactive”.
Consider `COC(=O)N1CCC2(CCCN(c3ccncc3)C2)CC1`, for which the activation entry was “inactive”.
The same measure for `COC(=O)[C@H](C)[C@H]1C[C@]1(C)[C@H](NC(=O)OCc1ccccc1)c1ccccc1`: “inactive”; for `COc1ccccc1CNc1ncnc2ccc(-c3ccc4c(c3)OCO4)cc12`: “inactive”.
The same measure for `COC(=O)[C@@H]1CC[C@H](C)[C@@H](c2ccc(C)cc2)N1C(=O)c1ccc(/C=N\O[C@@H](C)c2cn([C@H](CO)Cc3ccccc3)nn2)cc1`: 0.582% [at 9.22 µM, normalised to 500 nM splice-correcting PNA] (inactive) and -0.794% [at 9.22 µM, normalised to 500 nM splice-correcting PNA] (inactive).
For `OCCN1CCN(CC/C=C2\c3ccccc3Sc3ccc(C(F)(F)F)cc32)CC1` the value was “inactive”; for `CCCn1c(C)nc2c(NCCCCN(CC)CC)nc(C)nc21`, “inactive”; for `CCCn1c(-c2ccc(F)cc2)nc2c(NC3CCN(Cc4ccccc4)C3)nc(C)nc21` (configuration not stated), “inactive”.
Turning to `c1ccc2c(c1)-c1ccccc1C2N1CC2CCC(CC2)C1`, the activation is 3.26% [at 9.22 µM, normalised to 500 nM splice-correcting PNA] (inactive).
On to `O=NO`, for which the activation result was “inactive”.
The same measure for `Cc1noc(C)c1-c1nccc(N2CCOCC2)n1`: “inactive”.
The same measure for `FC(F)(F)c1ccccc1-c1nc(-n2ccnc2)c2ccccc2n1`: “inactive”; for `CN(C)C(=O)c1ccc(-c2cncnc2NC2CCNCC2)cc1`: “inactive”.
In the case of `CC[N+](C)(CC)CCC[n+]1c(-c2ccccc2)c2cc(N)ccc2c2ccc(N)cc21`, the activation entry is “inactive”.
The same measure for `CCN(CC)CCCCn1c(-c2ccccc2)nc2c(N3CCOCC3)nc(C)nc21`: “inactive”; for `CS(=O)(=O)N1CCC2(CC1)CN(c1ccncc1)C2`: “inactive”.
The same measure for `COc1cccc(-c2cc(NCCc3c[nH]c4ccc(OC)cc34)ncn2)c1`: “inactive”; for `O=C(c1ccncc1)N1CCC2(CCCN(C(c3ccccc3)c3ccccc3)C2)CC1`: “inactive”; for `COC(=O)[C@@]1(Cc2ccccc2)[C@H]2c3cc(C(=O)N4CCCC4)n(Cc4ccc(C)o4)c3C[C@H]2CN1C(=O)c1ccccc1`: “inactive”.
For `O=C(c1cnccn1)N1CCC2(CCN(Cc3cc(C(F)(F)F)cc(C(F)(F)F)c3)CC2)CC1`, the activation result is “inactive”.
On to `Oc1cc2c(cc1O)CN(C(=S)NCCc1ccc(Cl)cc1)CCC2`, for which the activation result is “inactive”.
For `COC(=O)[C@@]1(Cc2ccc(F)cc2)[C@H]2c3cc(C(=O)N(C)C)n(CCc4c[nH]c5ccc(OC)cc45)c3C[C@H]2CN1C(=O)c1ccccc1` the value was “inactive”.
The same measure for `CCCCNc1nc(C)nc2c1nc(-c1ccccc1)n2CCCCN(CC)CC`: “inactive”.
Consider `CN1CCc2[nH]nc(-c3n[nH]c4c3CN(C)CC4)c2C1`, for which the activation was 1.49% [at 9.22 µM, normalised to 500 nM splice-correcting PNA] (inactive).
The same measure for `CC(C)(O/N=C(\C(=O)N[C@@H]1C(=O)N2C(C(=O)[O-])=C(C[n+]3ccccc3)CS[C@@H]12)c1csc(N)n1)C(=O)O`: “inactive”.
For `CC(C)=CCC/C(C)=C/CO/N=C1/C[C@@H](O)[C@@H](O)[C@@H]2[C@@H]3C(=O)N(C(C)(C)C)C(=O)[C@H]3CC[C@H]12` the value was -1.71% [at 9.22 µM, normalised to 500 nM splice-correcting PNA] (inactive).
In the case of `S=c1[nH]nc(SCc2ccccc2Cl)c2[nH]cnc12`, the activation was 3.49% [at 9.22 µM, normalised to 500 nM splice-correcting PNA] (inactive).
For `OC(CCl)CCl` the value was “inactive”; for `COc1ccc(-c2nc3cnc(Oc4ccccc4)nc3n(Cc3cccs3)c2=O)cc1`, “inactive”.
The same measure for `Oc1ccc2ccccc2c1C=NCc1c(O)ccc2ccccc12`: 0.869% [at 9.22 µM, normalised to 500 nM splice-correcting PNA] (inactive); for `O=C(c1ccco1)N1CCC[C@@]2(CCN(Cc3nccs3)C2)C1`: “inactive”.
`C[N+]1(CCN=C=NC2CCCCC2)CCOCC1`: the activation is 6.02% [at 9.22 µM, normalised to 500 nM splice-correcting PNA] (inactive).
Regarding `Nc1nc2c(ncn2[C@H]2CC[C@@H](CO)O2)c(=O)n1C(=O)c1ccccc1`, the activation is 4.28% [at 9.22 µM, normalised to 500 nM splice-correcting PNA] (inactive).
